Inconclusive results are not listed. Calls of active or inactive are those of the source. Unless noted, the call rests on the fitted dose curve; in most records, active means well fitted curve in the direction sought with a large enough effect in the repeat runs; inconclusive means weak or mixed curves; inactive means no such curve, though single readings can be large; an effect the other way counts as inactive or inconclusive.
What was measured:
[1] = qHTS assay for small molecule agonists of the p53 signaling pathway (AID 651631; calls by dose curve; further: nearly all actives have a fitted effect of over 15% in size)
Method in brief: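 Quantitative high-throughput format: 4,000 p53RE-bla HCT-116 cells/well, 5 h pre-incubation, 16 h compound exposure at 37 °C, 2 h room-temperature substrate step, fluorescence intensity measured.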

[2] = qHTS assay for small molecules that induce genotoxicity in human embryonic kidney cells expressing luciferase-tagged ATAD5 (AID 651632); further: nearly all actives have a fitted effect of over 15% in size
Method in brief: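 Genotoxicity read-out via ATAD5-luciferase: HEK293T cells, 16 hr compound incubation at 37C, Amplite detection.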

[3] = qHTS assay for small molecule agonists of the p53 signaling pathway - cell viability (AID 651633; calls by dose curve;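 further: p53RE-bla HCT reporter cells with a stable beta-lactamase p53 reporter; series mostly up to about 83 µM; nearly all actives have a fitted effect of over 30% in size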)
Method in brief: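 p53RE-bla cells were treated with compound for 16 hours at 37 C. Cytotoxicity was then measured as CellTiter-Glo luminescence after 30 min at room temperature.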

[4] = qHTS assay for small molecules that induce genotoxicity in human embryonic kidney cells expressing luciferase-tagged ATAD5 - cell viability (AID 651634; calls by dose curve; further: nearly all actives have a fitted effect of over 25% in size)
Method in brief: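 Live-cell protease activity (CellTiter-Fluor, fluorescence) indicates viability. HEK293T cells with luciferase-tagged ATAD5; 15.5 hr compound treatment at 37C.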

[5] = qHTS assay for small molecule disruptors of the mitochondrial membrane potential - cell viability (AID 720634; calls by dose curve;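 further: human HepG2 liver cancer cells; series mostly up to about 83 µM; nearly all actives have a fitted effect of over 20% in size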)
Method in brief: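 Human hepatoma HepG2 cells were treated for 1 hr with test chemicals, then given m-MPI dye and CellTiter-Glo. Cell viability reflects luminescence proportional to cellular ATP.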

[6] = qHTS assay to test for compound auto fluorescence at 590 nm (red) in HepG2 cells (AID 720674)
Method in brief: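 Fluorescence at 590 nm emission following 540 nm excitation was recorded from HepG2 wells one hour after compound transfer, with DMSO-only wells as vehicle and Rose Bengal sodium equivalency as the scale.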

[7] = qHTS assay to test for compound auto fluorescence at 535 nm (green) in HepG2 cells (AID 720675)
[8] = qHTS assay to test for compound auto fluorescence at 460 nm (blue) in HEK293 cells (AID 720678)
Method in brief: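 Triamterene serves as the blue fluorophore standard. Compound signal at 405/460 nm is read in HEK293 wells (2,000 cells, 10% dialyzed FBS) after overnight treatment at 37C.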

[9] = qHTS assay to test for compound auto fluorescence at 590 nm (red) in HEK293 cells (AID 720679)
Method in brief: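 We plated HEK293 cells in 10% dialyzed FBS medium, let them adhere for 4-5 hr, then added 23 nL compound. Overnight at 37C and 5% CO2 preceded fluorescence measurement at 540/590nm.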

[10] = qHTS assay to test for compound auto fluorescence at 535 nm (green) in HEK293 cells (AID 720680)
[11] = qHTS assay to test for compound auto fluorescence at 460 nm (blue) in HEK293 cell free culture (AID 720681)
Method in brief: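 Compounds were added to cell-free DMEM with 10% FBS and fluorescence read directly. The blue channel used 405 nm excitation and 460 nm emission, with triamterene as the reference fluorophore.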

[12] = qHTS assay to test for compound auto fluorescence at 535 nm (green) in HEK293 cell free culture (AID 720682)
Method in brief: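 Measurement is a direct plate read of green fluorescence (485 nm in, 535 nm out) after compound addition to serum-supplemented DMEM lacking cells, with fluorescein used to express intensities.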

[13] = qHTS assay to test for compound auto fluorescence at 590 nm (red) in HEK293 cell free culture (AID 720683)
Method in brief: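 Cell-free wells of DMEM with 10% FBS received compound, and intrinsic fluorescence was read at excitation/emission 540/590 nm. Values expressed as equivalence to Rose Bengal sodium.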

[14] = qHTS assay to test for compound auto fluorescence at 590 nm (red) in HepG2 cell free culture (AID 720684)
Method in brief: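 Compounds are added to culture medium (MEM, 10% FBS) lacking cells, then fluorescence is read at excitation 540 nm, emission 590 nm, with Rose Bengal sodium as the equivalency standard.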

[15] = qHTS assay to test for compound auto fluorescence at 460 nm (blue) in HepG2 cell free culture (AID 720685)
Method in brief: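 Compound (23 nL) or DMSO pinned into cell-free MEM with 10% FBS; blue fluorescence read at 405/460 nm excitation/emission, expressed as auto-fluorescence equivalency to triamterene.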

[16] = qHTS assay to test for compound auto fluorescence at 535 nm (green) in HepG2 cell free culture (AID 720686)
[17] = qHTS assay to test for compound auto fluorescence at 460 nm (blue) in HepG2 cells (AID 720687)
Method in brief: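 HepG2 cells in MEM with 10% FBS, attached overnight at 37 C, were exposed to compound or DMSO for 1 hr at 37 C, 5% CO2. Blue fluorescence was read at 405/460 nm, with triamterene as reference fluorophore.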

[18] = biological target: Glucocorticoid receptor (Homo sapiens) (UniProt P04150); assay: qHTS assay to identify small molecule agonists of the glucocorticoid receptor (GR) signaling pathway (AID 720691; active means well fitted activation curve with a large enough effect in the signal ratio in the repeat runs, not every such curve was filed as active; the % refers to the signal ratio)
Method in brief: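 Beta-lactamase reporter activity, read as fluorescence intensity, was measured in GR-bla HeLa cells exposed to compounds for 18 h at 37 C and then loaded with LiveBLAzer B/G FRET substrate for 2 h at room temperature.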

[19] = biological target: Glucocorticoid receptor (Homo sapiens) (UniProt P04150); assay: qHTS assay to identify small molecule antagonists of the glucocorticoid receptor (GR) signaling pathway (AID 720692; active means well fitted inhibition curve with a large enough effect in the signal ratio in the repeat runs, not every such curve was filed as active; the % refers to the signal ratio)
Method in brief: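 Fluorescence from cleaved LiveBLAzer B/G FRET substrate reports GRE-driven beta-lactamase in HeLa cells; compounds are tested against 5 nM dexamethasone (final) over 18 h at 37 C, substrate incubation 2 h at room temperature.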

[20] = qHTS assay for small molecule disruptors of the mitochondrial membrane potential (AID 720635)
Method in brief: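 HepG2 cells exposed to compound 1 hr at 37C, then Mito-MPS dye 30 min. Ratio read of aggregate (540/590 nm) versus monomer (490/535 nm) fluorescence.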

Measured: Potency

Sequence of Glucocorticoid receptor (Homo sapiens) (P04150 whole entry, looked up): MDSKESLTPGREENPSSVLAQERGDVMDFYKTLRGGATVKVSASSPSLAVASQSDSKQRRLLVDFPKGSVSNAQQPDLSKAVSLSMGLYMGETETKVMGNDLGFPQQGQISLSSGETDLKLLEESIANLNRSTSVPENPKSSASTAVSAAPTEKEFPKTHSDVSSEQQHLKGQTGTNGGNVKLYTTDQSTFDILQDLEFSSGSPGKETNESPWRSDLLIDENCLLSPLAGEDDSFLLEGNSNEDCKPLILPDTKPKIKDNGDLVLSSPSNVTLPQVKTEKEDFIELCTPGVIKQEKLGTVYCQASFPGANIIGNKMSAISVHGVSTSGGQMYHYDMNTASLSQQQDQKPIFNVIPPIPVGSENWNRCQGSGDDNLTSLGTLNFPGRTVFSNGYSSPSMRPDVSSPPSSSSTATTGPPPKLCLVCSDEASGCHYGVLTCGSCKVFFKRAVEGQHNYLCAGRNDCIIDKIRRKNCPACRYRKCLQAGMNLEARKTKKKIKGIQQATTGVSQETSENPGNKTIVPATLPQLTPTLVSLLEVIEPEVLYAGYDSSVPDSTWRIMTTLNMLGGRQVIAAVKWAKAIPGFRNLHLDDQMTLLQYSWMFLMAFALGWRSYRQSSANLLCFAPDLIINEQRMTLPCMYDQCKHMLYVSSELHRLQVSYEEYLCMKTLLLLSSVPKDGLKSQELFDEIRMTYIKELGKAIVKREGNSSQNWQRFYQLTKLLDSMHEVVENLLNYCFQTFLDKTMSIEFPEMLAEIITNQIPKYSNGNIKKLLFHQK

CCC=CC#N
inactive: [1] | [2] | [3] | [4] | [5] | [6] | [7] | [8] | [9] | [10] | [11] | [12] | [13] | [14] | [15] | [16] | [17] | [18] | [19]

NCCNCCO
inactive: [1] | [2] | [3] | [4] | [5] | [20] | [7] | [8] | [9] | [10] | [11] | [13] | [14] | [15] | [16] | [17] | [18] | [19]

C1C[C@@H]2[C@H]3CC[C@H](C3)[C@@H]2C1
inactive: [1] | [2] | [3] | [4] | [5] | [6] | [7] | [8] | [10] | [11] | [12] | [13] | [14] | [15] | [16] | [17]

FC(F)(F)c1ccccc1Cl
inactive: [1] | [2] | [3] | [4] | [5] | [20] | [7] | [8] | [9] | [10] | [11] | [12] | [13] | [14] | [15] | [16] | [17] | [18] | [19]

Cc1cccc(N(C)C(=S)Oc2ccc3c(c2)CCC3)c1
inactive: [1] | [2] | [3] | [4] | [5] | [6] | [7] | [8] | [9] | [10] | [11] | [12] | [13] | [14] | [15] | [16] | [17] | [18]

C=COCC(C)C
inactive: [1] | [2] | [3] | [4] | [5] | [7] | [8] | [9] | [10] | [11] | [12] | [13] | [14] | [15] | [16] | [17]

O=C(Cn1ccnc1[N+](=O)[O-])NCCO
inactive: [1] | [2] | [3] | [4] | [5] | [6] | [7] | [8] | [9] | [10] | [11] | [12] | [14] | [15] | [16] | [17]

Oc1cccc(O)c1O
inactive: [1] | [2] | [3] | [4] | [5] | [6] | [7] | [8] | [9] | [10] | [11] | [12] | [13] | [14] | [15] | [16] | [17] | [18]

Reference: PubChem BioAssay (Tox21)
